Data on 16 compounds can be found in PubChem BioAssay.

SMILES strings stand for the structures. Active and inactive are the calls of the source.

A short description of assay [1]: small molecules captured by biotinylated probe aFSTL3 – biochemical, small-molecule microarray, fluorescence 635/667, stem cell growth factor project, primary screen (AID 1064).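 Also: measures binding of the biotinylated anti-FSTL3 antibody to printed compounds.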 To be noted: higher = more signal.
Assay [2] in a line: binders from COS7 lysate, DM2A8 probe, primary screen, torsin A project, cell lysate, small-molecule microarray, fluorescence 635/667 (AID 1065). To be noted: higher = more signal, COS7 lysate expressing mutant human TOR1A.
The nature of assay [3]: small molecules captured by biotinylated probe aFGF2 – biochemical, small-molecule microarray, fluorescence 635/667, stem cell growth factor project, primary screen (AID 1067).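 Also: measures binding of biotinylated aFGF2 protein to printed compounds on slides; z-score merges feature fluorescence and signal-to-noise across triplicate slides.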 To be noted: higher = more signal.
Assay [4] can be described thus: small molecules captured by biotinylated probe aFGF10 – biochemical, small-molecule microarray, fluorescence 635/667, stem cell growth factor project, primary screen (AID 1071).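 Also: score merges 667 nm spot intensity and signal to noise from triplicate slides.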 To be noted: higher = more signal.
Assay [5] addresses Neurogenic locus notch homolog protein 2 (Homo sapiens) (UniProt Q04721). The experiment in a line: small molecules binding Notch2 protein – biochemical, small-molecule microarray, 635 nm fluorescence, stem cell growth factors, primary screen (AID 1073). To be noted: higher = more signal.
Assay [6] addresses Pro-neuregulin-1, membrane-bound isoform (Homo sapiens) (UniProt Q02297). The experiment in a line: small molecules binding neuregulin-1 protein – biochemical, small-molecule microarray, fluorescence 635/667, psychiatric disease protein project, primary screen (AID 1075).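 Also: score combines 667 nm spot fluorescence with signal to noise.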 The conditions noted are these: NRG1 binding, 635 nm fluorescence, higher = more signal.
The subject of assay [7] is Neuregulin-1 EGF-like domain. The experiment in a line: small molecules binding NRG1 EGF domain – biochemical, small-molecule microarray, 635 nm fluorescence, primary screen (AID 1081).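 Also: binding of the protein to compounds printed on small-molecule microarray slides.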 The conditions noted are these: higher = more signal.
Assay [8] in a line: FRG1 expression reporter modulators in myotubes – cell-based, C2C12 myotubes, firefly/Renilla luciferase, luminescence, FRG1 inhibition for FSHD, primary screen (AID 1084). To be noted: FRG1 promoter luciferase, higher = more signal, called active from +8 up or from −8 down.
Assay [9] in a line: small molecules captured by biotinylated probe aFST – biochemical, small-molecule microarray, fluorescence 635/667, stem cell growth factor project, primary screen (AID 1086).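 Also: score merges 667 nm fluorescence with signal-to-noise of each printed compound spot.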 To be noted: higher = more signal.
Assay [10] can be described thus: binders of probe aHhip on microarray, primary screen, stem cell growth factor project, biochemical, small-molecule microarray, fluorescence 635/667 (AID 1087).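 Also: score merges spot fluorescence at 667nm with spot signal to noise ratio.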 To be noted: higher = more signal.

Sequence of Neurogenic locus notch homolog protein 2 (Homo sapiens) (Q04721 whole entry, looked up, canonical isoform): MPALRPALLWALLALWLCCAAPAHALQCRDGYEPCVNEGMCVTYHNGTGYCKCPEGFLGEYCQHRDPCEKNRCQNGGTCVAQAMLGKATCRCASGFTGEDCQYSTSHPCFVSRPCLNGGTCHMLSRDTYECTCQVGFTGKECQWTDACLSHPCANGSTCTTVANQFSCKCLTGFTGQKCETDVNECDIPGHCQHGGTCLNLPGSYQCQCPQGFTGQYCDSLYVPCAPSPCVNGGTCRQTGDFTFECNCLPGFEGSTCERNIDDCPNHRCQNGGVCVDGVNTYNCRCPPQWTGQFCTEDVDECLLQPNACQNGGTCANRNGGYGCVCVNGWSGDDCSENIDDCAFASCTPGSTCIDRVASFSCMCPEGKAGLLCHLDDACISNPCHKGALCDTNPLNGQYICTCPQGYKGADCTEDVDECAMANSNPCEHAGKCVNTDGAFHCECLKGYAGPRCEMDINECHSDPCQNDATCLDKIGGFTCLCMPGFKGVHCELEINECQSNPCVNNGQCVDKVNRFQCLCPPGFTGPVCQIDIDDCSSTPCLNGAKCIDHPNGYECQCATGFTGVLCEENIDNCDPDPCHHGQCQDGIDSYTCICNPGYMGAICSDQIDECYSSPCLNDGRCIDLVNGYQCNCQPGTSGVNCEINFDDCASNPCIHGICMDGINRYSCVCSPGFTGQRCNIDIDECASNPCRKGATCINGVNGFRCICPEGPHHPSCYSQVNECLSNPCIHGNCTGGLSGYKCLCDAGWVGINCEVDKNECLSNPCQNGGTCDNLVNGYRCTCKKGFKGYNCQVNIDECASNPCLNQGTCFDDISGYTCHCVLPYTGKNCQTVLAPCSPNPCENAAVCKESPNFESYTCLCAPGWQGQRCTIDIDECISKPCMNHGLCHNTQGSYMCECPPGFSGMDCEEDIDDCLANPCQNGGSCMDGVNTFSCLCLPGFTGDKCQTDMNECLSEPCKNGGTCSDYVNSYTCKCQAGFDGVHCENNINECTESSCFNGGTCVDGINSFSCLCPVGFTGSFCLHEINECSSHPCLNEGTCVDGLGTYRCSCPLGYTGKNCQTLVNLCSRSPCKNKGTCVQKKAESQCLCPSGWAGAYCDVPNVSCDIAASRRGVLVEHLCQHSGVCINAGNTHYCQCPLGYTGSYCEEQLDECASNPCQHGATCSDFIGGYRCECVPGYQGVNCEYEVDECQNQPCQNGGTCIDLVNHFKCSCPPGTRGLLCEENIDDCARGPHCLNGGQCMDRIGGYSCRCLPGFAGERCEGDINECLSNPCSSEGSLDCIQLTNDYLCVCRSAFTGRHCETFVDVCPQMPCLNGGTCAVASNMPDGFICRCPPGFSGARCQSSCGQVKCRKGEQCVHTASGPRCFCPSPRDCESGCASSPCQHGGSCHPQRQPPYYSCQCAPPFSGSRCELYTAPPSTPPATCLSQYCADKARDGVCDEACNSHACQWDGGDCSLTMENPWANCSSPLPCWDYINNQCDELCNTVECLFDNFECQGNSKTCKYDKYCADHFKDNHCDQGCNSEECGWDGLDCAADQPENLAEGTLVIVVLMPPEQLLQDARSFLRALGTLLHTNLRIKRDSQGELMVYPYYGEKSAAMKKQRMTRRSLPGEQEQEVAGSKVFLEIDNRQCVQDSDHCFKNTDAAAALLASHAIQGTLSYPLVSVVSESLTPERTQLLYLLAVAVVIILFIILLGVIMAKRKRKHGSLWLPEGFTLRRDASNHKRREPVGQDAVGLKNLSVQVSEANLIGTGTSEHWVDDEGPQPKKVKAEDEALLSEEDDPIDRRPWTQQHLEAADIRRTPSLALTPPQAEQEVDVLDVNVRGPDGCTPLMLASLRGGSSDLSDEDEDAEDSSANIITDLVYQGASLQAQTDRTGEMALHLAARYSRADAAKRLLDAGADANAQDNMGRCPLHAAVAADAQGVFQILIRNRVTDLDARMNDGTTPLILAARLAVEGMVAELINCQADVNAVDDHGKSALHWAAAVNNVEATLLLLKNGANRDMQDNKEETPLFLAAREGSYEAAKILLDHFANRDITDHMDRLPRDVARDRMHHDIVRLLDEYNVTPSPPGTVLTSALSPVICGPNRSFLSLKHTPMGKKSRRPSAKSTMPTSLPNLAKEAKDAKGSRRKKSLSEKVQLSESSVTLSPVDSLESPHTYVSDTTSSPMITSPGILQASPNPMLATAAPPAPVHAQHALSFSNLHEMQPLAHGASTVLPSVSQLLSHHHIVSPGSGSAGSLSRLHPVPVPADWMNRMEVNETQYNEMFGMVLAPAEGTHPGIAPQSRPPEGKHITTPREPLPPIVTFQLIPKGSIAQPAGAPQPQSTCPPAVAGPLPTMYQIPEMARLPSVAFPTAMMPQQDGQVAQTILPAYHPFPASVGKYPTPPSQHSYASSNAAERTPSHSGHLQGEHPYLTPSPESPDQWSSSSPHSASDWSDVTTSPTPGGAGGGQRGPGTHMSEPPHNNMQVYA
Sequence of Pro-neuregulin-1, membrane-bound isoform (Homo sapiens) (Q02297 whole entry, looked up, the tested form may be a part, canonical isoform): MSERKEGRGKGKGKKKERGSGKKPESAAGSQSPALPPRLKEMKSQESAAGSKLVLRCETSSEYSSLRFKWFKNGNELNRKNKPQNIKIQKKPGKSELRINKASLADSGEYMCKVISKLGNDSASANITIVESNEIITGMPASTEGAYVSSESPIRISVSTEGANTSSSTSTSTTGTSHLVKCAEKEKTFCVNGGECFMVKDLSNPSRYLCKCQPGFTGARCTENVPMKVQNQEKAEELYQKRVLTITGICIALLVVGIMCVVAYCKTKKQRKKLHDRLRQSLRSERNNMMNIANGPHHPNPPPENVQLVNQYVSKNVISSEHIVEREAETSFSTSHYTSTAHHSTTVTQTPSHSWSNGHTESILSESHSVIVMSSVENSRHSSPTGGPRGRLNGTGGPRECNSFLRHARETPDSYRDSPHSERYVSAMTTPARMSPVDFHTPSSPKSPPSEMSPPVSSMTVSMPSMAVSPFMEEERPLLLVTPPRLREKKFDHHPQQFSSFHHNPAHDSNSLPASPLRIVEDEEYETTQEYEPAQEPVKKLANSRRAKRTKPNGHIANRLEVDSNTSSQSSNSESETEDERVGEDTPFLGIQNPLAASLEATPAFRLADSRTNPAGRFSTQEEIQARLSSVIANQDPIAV

Regarding `COC(=O)[C@@]1(Cc2ccccc2)[C@H]2c3cc(C(=O)N4CCCC4)n(CC4CC4)c3C[C@H]2CN1C(=O)c1ccccc1`, the composite z-score in [1] was 0.963; in [2] it was 0.365; in assay [3] it was 0.424; in [4] it was 0.703; in [5] it was 1.6; in assay [6] it was 1.64. For the same compound, the composite z-score in assay [7] is 1.14; in assay [9], 2.15; in assay [10], 0.337. For the same compound, in assay [8], the z-score is 0.692 (inactive).

As for `CS(=O)(=O)CCOC(=O)C1=CC(CCCO)=CC(c2ccc(CN3CCCC3)cc2)N(Cc2cc3c(cc2Br)OCO3)C=C1C(=O)OCCS(C)(=O)=O` (stereo not given), the composite z-score in [1] stood at 0.26; in assay [2], 1.77; in assay [3], 0.127; in assay [4], 1.22; in assay [5], 1.38; in assay [6] it was 2.1. The composite z-score in assay [7] worked out at 1.25; in assay [9], 0.624; in [10], 0.224. Moreover, the z-score in [8] was -0.271 (inactive).

In the case of `O=C1c2ccccc2[C@](Cc2ccccc2I)(C(=O)NC2CC2)[C@H](c2ccc(CO)cc2)N1Cc1ccccc1`, the composite z-score in assay [1] was 0.16; in assay [2], -0.211; in assay [3], -0.0335; in assay [4], 0.483; in assay [5], 0.543; in assay [6] it was 0.458. Further, the composite z-score in [7] was 0.774; in [9], -0.364; in assay [10], -0.0994. Further, the z-score in assay [8] was -3.11 (inactive).

As to `C=CCN1C(=O)[C@]2(O[C@H](CCO)[C@@H]([Si](C)(C)c3ccc(OC)cc3)[C@@H]2C)c2cc(N3CCCCC3=O)ccc21`, the composite z-score in assay [1] was -0.5; in assay [2] it was 0.897; in assay [3] it was -0.0291; in [4] it was 0.428; in assay [5], 1.15; in assay [6], 1.42. The figures for the composite z-score in [7], in assay [9] and in assay [10] were 1.24, 0.645 and -0.13, respectively. Also, the z-score in assay [8] was -3.81 (inactive).

Take `COc1ccc(CCN2C(=O)[C@@]3(Cc4ccccc42)c2ccccc2C(=O)N(Cc2ccccc2C(F)(F)F)[C@H]3c2ccc(CO)cc2)cc1`: the composite z-score was -0.402 in [1]; -0.0678 in assay [2]; -0.128 in assay [3]; -0.106 in assay [4]; -0.112 in assay [5]; -0.112 in assay [6]. The results for the composite z-score in [7], in [9] and in assay [10] were 0.791, -0.256 and -0.0994, respectively. For the same compound, the z-score in [8] is 0.453 (inactive).

Consider `COc1ccc(CCNC(=O)[C@@H]2c3ccccc3C(=O)N(C3Cc4ccccc4C3)[C@H]2c2ccc(CO)cc2)cc1`, for which the composite z-score in assay [1] was 0.287; in assay [2], -0.249; in assay [3], 0.0628; in assay [4], 0.219; in assay [5], -0.395; in assay [6], 1.49. In addition, the composite z-score in assay [7] is 1.05; in [9], -0.183; in [10] it was 0.113. Also, the z-score in [8] was -1.06 (inactive).

On to `CCC(CC)C(O)C1C=CC2C(=O)N(C)C(=O)C2N1Nc1ccccc1` (stereo not given), for which the composite z-score in assay [1] was 0.53; in assay [2] it was 0.219; in assay [3], 0.117; in [4], 0.258; in assay [5] it was 1.47; in assay [6], 1.47. The composite z-score is 0.816 in [7], 0.876 in assay [9] and -0.134 in [10]. Also, the z-score in assay [8] is 1.97 (inactive).

`C[C@@H]1ON(c2cccc(C(=O)OC(C)(C)C)c2)[C@H](c2ccc(Br)cc2)[C@H]1C(=O)N1C(=O)OC[C@H]1Cc1ccccc1`: the composite z-score was -0.532 in [1]; 0.351 in assay [2]; -0.031 in assay [3]; 0.511 in assay [4]; 1.37 in assay [5]; 0.457 in assay [6]. The composite z-score in assay [7] is 0.958; in assay [9], 0.625; in [10] it was 0.245. In addition, the z-score in assay [8] was -0.295 (inactive).

`COC(=O)C=C(CC(O)c1cccc(Cl)c1)OC` (stereo not given): the composite z-score in assay [1] is 1.55; in [2] it was 0.172; in [3] it was 0.54; in assay [4], 0.0631; in assay [5] it was -0.0372; in assay [6], 1.76. Besides, the composite z-score in assay [7] was 1.21; in [9], 1.65; in assay [10], -0.0879. In [8], the z-score is -4.2 (inactive).

Turning to `C=C(CCCC)C(=O)CC[C@H](OC(C)=O)c1cccc(OCCO)c1`, the composite z-score was 0.137 in [1]; -0.475 in [2]; -0.148 in assay [3]; -0.177 in assay [4]; -1.47 in [5]; -0.331 in assay [6]. Also, the composite z-score is -0.159 in assay [7], -0.463 in assay [9] and -0.137 in [10]. The z-score in assay [8] was 0.818 (inactive).

On to `COCCn1c(C(=O)N2CCCC2)cc2c1C[C@H]1CN(C(=O)c3ccccc3)[C@@](Cc3ccc(F)cc3)(C(=O)OC)[C@@H]21`, for which the composite z-score came to 0.123 in assay [1]; 0.214 in [2]; 0.24 in [3]; 0.252 in assay [4]; 1.41 in assay [5]; 1.81 in [6]. The composite z-score in assay [7] turned out to be 0.997; in assay [9] it was 0.77; in [10], 0.0078. Also, in assay [8], the z-score is 2.89 (inactive).

For `O=C1O[C@@H](c2ccccc2)[C@@H](c2ccccc2)N2[C@@H](c3ccccc3OCCO)[C@]3(C(=O)Nc4ccc(C#CC5=CCCCC5)cc43)[C@@H](C(=O)Nc3nc4ccccc4s3)[C@H]12`, the composite z-score is -0.177 in [1]; 0.106 in [2]; -0.0267 in assay [3]; 1.09 in [4]; 1.11 in assay [5]; 0.792 in assay [6]. Moreover, the composite z-score in [7] is 0.94; in assay [9], 0.438; in assay [10], -0.0346. The z-score in [8] was 0.197 (inactive).

Regarding `C=CCNC(=O)[C@H]1[C@@H]2C(=O)O[C@@H](c3ccccc3)[C@@H](c3ccccc3)N2[C@@H](c2ccc(O)cc2)[C@]12C(=O)N(C(=O)OCCOC)c1ccc(C#CCNC(N)=O)cc12`, the composite z-score was -0.14 in assay [1]; -0.019 in assay [2]; -0.0996 in assay [3]; 0.379 in [4]; 0.729 in assay [5]; 0.0037 in assay [6]. In addition, the values for the composite z-score in assay [7], in assay [9] and in assay [10] were 0.879, 0.007 and 0.0722, respectively. In [8], the z-score was -0.226 (inactive).

`C=CCN(Cc1ccccc1)C(=O)C(c1cccs1)N(CCOCCO)C(=O)/C=C\C(=O)O` (stereo not given): the composite z-score is 0.713 in assay [1]; -1.43 in [2]; -0.203 in assay [3]; -0.873 in assay [4]; -1.04 in [5]; -0.353 in [6]. Further, the values for the composite z-score in assay [7], in [9] and in assay [10] were -0.421, -1.59 and -0.341, respectively. In addition, the z-score in [8] was 0.919 (inactive).

Turning to `CCOC(=O)C1=CCC(c2ccc(C)cc2)N(S(=O)(=O)c2ccc(C)cc2)C1` (stereo not given), the composite z-score is 0.464 in [1]; -0.0577 in assay [2]; -0.0499 in [3]; 0.101 in assay [4]; 0.255 in assay [5]; 0.38 in assay [6]. In addition, the composite z-score was 0.923 in assay [7], 0.261 in assay [9] and -0.0994 in assay [10]. For the same compound, the z-score in assay [8] was -4.43 (inactive).

Consider `[N-]=[N+]=Nc1ccccc1C[C@@]1(C(=O)NCCN2CCOCC2)N=C(c2ccc(OCCCO)cc2)O[C@@H]1c1ccccc1`, for which the composite z-score in assay [1] is 0.234; in assay [2], 0.205; in assay [3], 0.146; in assay [4], 0.409; in assay [5], 1.59; in assay [6], 1.6. The composite z-score in assay [7] was 1.24; in assay [9], 1.01; in assay [10], -0.286. In [8], the z-score was -1.23 (inactive).
